Data published in PubChem BioAssay (NCI).
Compounds without any hit were thinned out: in the full panel of roughly 83,000, 20% have a hit.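 Single-dose data. Exposure time 48 hours. Values below 10 considered active.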 A number with no mark means an inactive call. The source made the active and inactive calls.

tested on: 786-0 renal; experiment: NCI-60 one-dose screen, 48 h (100 = growth as untreated, 0 = no growth, -100 = all killed); details: 10 µM

| Compound | growth |
| --- | --- |
| O=[N+]([O-])C1CC2C=CC1C2 (stereo not drawn) | 90.4% |
| COc1ccc(C2CC(c3ccc(-c4ccccc4)cc3)=NN2c2ccc(S(N)(=O)=O)cc2)cc1 (stereo not drawn) | 92.1% |
| O=C(Nc1cccc(F)c1)Nc1cccc(Cl)c1 | 94.2% |
| COc1cc(/C=C2\C(=O)Nc3cc(C)c(O)cc32)cc(OC)c1OC | 70.1% |
| COC(=O)c1ccc(Cn2ccc(=O)[nH]c2=O)cc1 | 80.5% |
| Nc1nc2c(ncn2C2OC3COP(=O)(O)OC4C(COP(=O)(O)OC2C3O)OC(n2cnc3c(N)ncnc32)C4O)c(=O)[nH]1 (stereo not drawn) | 103% |
| COc1cccc(C(=O)NNc2nc(N3CCN(C4CCCCC4)CC3)nc(N3CCN(C(c4ccccc4)c4ccccc4)CC3)n2)c1 | 53% |
| O=C(CCCC(=O)N/N=C/c1cc(Cl)ccc1O)N/N=C\c1cc(Cl)ccc1O | 24.8% |
| COc1ccc2nc(/C=C/c3ccc(N(C)C)cc3)sc2c1 | 93% |
| O=c1cc(CSc2nnc(-c3ccccc3)n2-c2ccc(F)cc2)c2ccc3ccccc3c2o1 | 102% |
| O=C(O)CCCCSCCCCC(=O)O | 101% |
| C#C[C@]1(O)CC[C@H]2[C@@H]3CC[C@H]4CC(F)(F)CC[C@]4(C)[C@H]3CC[C@@]21C | 101% |
| O=C(OCC1OC(n2cc(C(F)(F)F)c(=O)[nH]c2=O)CC1OC(=O)c1ccc([N+](=O)[O-])cc1)c1ccc([N+](=O)[O-])cc1 (stereo not drawn) | 18.9% |
| COC(=O)c1cnc2c(c1)Oc1ccc(Cl)cc1-c1cc(C)nn1-2 | 97.5% |
| Cn1cnc([N+](=O)[O-])c1/C=C1\Oc2ccc(Cl)cc2C1=O | 91.9% |
| CCOC(=S)Sc1ccc([N+](=O)[O-])cc1[N+](=O)[O-] | 102% |
| NC(N)=NS(=O)(=O)c1ccc(Nc2ccc3nnc(-c4ccncc4)n3n2)cc1 | 104% |
| N#C/C(=C\N1C(=O)/C(=C/c2cccc([N+](=O)[O-])c2)SC1=S)c1nc2ccccc2s1 | 88.3% |
| CC(=O)Nc1ccc(Sc2ccc(NC(C)=O)cc2)cc1 | 94% |

| Compound | growth |
| --- | --- |
| O=C(CCl)N1c2ccccc2Sc2ccc3ccccc3c21 | -62.8% (active) |
| Cc1ccc(Cl)cc1Nc1nc(C(F)(F)F)ccc1C(=O)N/N=C/c1c(Cl)cccc1Cl | -32.6% (active) |
| COc1ccc(C2C=C(c3ccc(Cl)c(Cl)c3)N=C3SC(C)=CN32)cc1OC (stereo not drawn) | 78.8% |
| CCn1nc(-c2ccccn2)c2cccnc2c1=S | 106% |
| C=C[C@]1(C)C=C2C(=O)[C@@]3(O)OC(=O)[C@@]4(CCCC(C)(C)[C@H]34)[C@@]2(O)CC1 | -98.5% (active) |
| CCN(CC)CCCOC(=O)Nc1ccccc1Cl | 98.9% |
| O=S(=O)(NC1c2ccccc2Oc2ccccc21)c1cc(Cl)ccc1Cl | 84.6% |
| N#Cc1ccc(-n2cnc(NC(=O)[C@H]3CCN(C#N)C3)c2)cc1 | 23.7% |
| CC(=O)n1nc(C(=O)OC(C)(C)C)c2cc(F)c(F)cc21 | 97.5% |
| O=C1CC[C@@H](C(=O)N[C@H]2CSSC[C@@H](C(=O)NCCc3ccccc3)NC(=O)[C@H](Cc3ccccc3)NC(=O)[C@@H]3CCCN3C(=O)[C@@H]3CCCN3C2=O)N1 | 99% |
| CCc1c(C(=O)NCc2c(O)ccc3cccc(O)c23)[nH]c(C)c1C(C)=O | 60.9% |
| CS(=O)(=O)Nc1ccc(OCc2nnc(-c3ccc(Cl)cc3)o2)c(F)c1 | 89.4% |
| COc1ccc(-c2nc(-c3nc4ccc(OC)cc4[nH]3)c3ccccn23)cc1 | 84.4% |
| CC(C)c1ncc(CO)n1Cc1c(Cl)cccc1Cl | 104% |
| NC1CCC(Nc2nc(NCc3ccc(-c4ccco4)nc3)c3ncn(C4CCCC4)c3n2)CC1 (stereo not drawn) | 8.51% (active) |
| c1ccc(C2CCCCC2)c(OCCCCCN2CCNCC2)c1 | 60.1% |
| N#Cc1c(-c2ccccc2)nc(SCC(=O)N2CCOCC2)[nH]c1=O | 100% |
| Cc1cn(C(=O)/C(Cl)=C(/Cl)C(=O)O)c2ccccc12 | 116% |
| C=CCNCCCN1C(=O)c2ccc3c4c(ccc(c24)C1=O)C(=O)N(CCCNCC=C)C3=O | -31% (active) |
